Among the test systems are SK-MEL-2 melanoma; EKVX NSCLC; SN12C renal; UO-31 renal; TK-10 renal; ACHN renal; CAKI-1 renal; A498 renal; CCRF-CEM leukemia; MOLT-4 leukemia; SR leukemia; RPMI-8226 leukemia; OVCAR-8 ovarian; OVCAR-5 ovarian; OVCAR-4 ovarian; SK-OV-3 ovarian; IGROV1 ovarian; OVCAR-3 ovarian; HS 578T breast; NCI/ADR-RES ovarian.
Holding throughout (test): NCI-60 one-dose screen, 48 h (100 = growth as untreated, 0 = no growth, -100 = all killed)
What all share (conditions): 10 µM unless noted

About 83,000 compounds went through this panel and 20% of them were active in at least one assay; those are over-represented in the sample as a whole.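 Compound tested at a single concentration for 48 hours in 96-well plates; a percent growth value below 10 was scored as active.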 A number with no mark means an inactive call. The source made the active and inactive calls.

Turning to `Cc1nn(-c2ccccc2)c2ncn(CC(=O)N/N=C/c3ccccc3O)c(=O)c12`, the growth in the assay on SK-MEL-2 melanoma is 55%; in the assay on EKVX NSCLC, 13.3%; in the assay on SN12C renal it was 47.4%; with UO-31 renal, 22.6%; in the assay with TK-10 renal, 63.4%; with ACHN renal, 21.4%. Besides, the growth was 39.1% with CAKI-1 renal; 87.2% with A498 renal; 23.9% in the assay with CCRF-CEM leukemia; 9.42% (active) in the assay on MOLT-4 leukemia; 13.3% in the assay on SR leukemia; 45.4% in the assay on RPMI-8226 leukemia. Moreover, the growth in the assay with OVCAR-8 ovarian was 19.7%; in the assay on OVCAR-5 ovarian, 63.2%; in the assay on OVCAR-4 ovarian, 39.4%; with SK-OV-3 ovarian, 37.7%; in the assay on IGROV1 ovarian, 40.6%; in the assay on OVCAR-3 ovarian it was 18%. Further, the growth in the assay with HS 578T breast was 54.9%; in the assay with NCI/ADR-RES ovarian it was 23.3%.

As for `O=C(CSc1nc2ccccc2c(=O)[nH]1)NNC(=O)c1ccccc1Cl`, the growth with SK-MEL-2 melanoma is 105%; in the assay with EKVX NSCLC it was 109%; with SN12C renal, 112%; with UO-31 renal it was 91.2%; in the assay on TK-10 renal, 105%; in the assay with ACHN renal it was 112%. For the same compound, the growth in the assay on CAKI-1 renal is 90.4%; with A498 renal, 100%; in the assay with CCRF-CEM leukemia, 120%; in the assay on MOLT-4 leukemia, 111%; with SR leukemia, 113%; in the assay with RPMI-8226 leukemia, 108%. In addition, the growth is 100% in the assay with OVCAR-8 ovarian; 129% with OVCAR-5 ovarian; 99.6% in the assay with OVCAR-4 ovarian; 103% in the assay with SK-OV-3 ovarian; 128% in the assay with IGROV1 ovarian; 118% in the assay with OVCAR-3 ovarian. Further, the growth in the assay with HS 578T breast was 97.1%; with NCI/ADR-RES ovarian, 123%.

On to `O=C(Cn1c(-c2ccccc2)nc2ccccc21)N=Nc1c(O)[nH]c2ccc(Cl)cc12`, for which the growth with SK-MEL-2 melanoma was 17.6%; with EKVX NSCLC, 9.78% (active); in the assay with SN12C renal, 5.72% (active); in the assay with UO-31 renal, 1.39% (active); in the assay on TK-10 renal, 28.5%; with ACHN renal, -47.3% (active). For the same compound, the growth is 13% in the assay on CAKI-1 renal; -5.31% (active) in the assay with A498 renal; 31.8% in the assay on CCRF-CEM leukemia; 27.4% with MOLT-4 leukemia; -14.7% (active) in the assay with SR leukemia; 20.4% with RPMI-8226 leukemia. Moreover, the growth with OVCAR-8 ovarian was -26.3% (active); in the assay with OVCAR-5 ovarian it was 18.5%; with OVCAR-4 ovarian, -44.4% (active); in the assay on SK-OV-3 ovarian, -6.33% (active); with IGROV1 ovarian it was 9.94% (active); with OVCAR-3 ovarian, 1.02% (active). Moreover, the growth is -16.2% (active) with HS 578T breast and -43.2% (active) in the assay on NCI/ADR-RES ovarian.

With `Fc1ccc(Nc2nnc(-c3c[nH]c4ccccc34)o2)cc1`, the growth was 96.7% with SK-MEL-2 melanoma; 56.5% in the assay on EKVX NSCLC; 56.2% in the assay on SN12C renal; 44.4% in the assay on UO-31 renal; 123% in the assay on TK-10 renal; 77.5% in the assay on ACHN renal. In addition, the growth was 67.8% with CAKI-1 renal; 133% with A498 renal; 16.3% in the assay with CCRF-CEM leukemia; 29.6% with MOLT-4 leukemia; 70.4% in the assay on SR leukemia; 24.7% in the assay on RPMI-8226 leukemia. Besides, the growth in the assay on OVCAR-8 ovarian was 85.5%; with OVCAR-5 ovarian it was 105%; with OVCAR-4 ovarian it was 81.1%; in the assay on SK-OV-3 ovarian, 83.6%; in the assay on IGROV1 ovarian, 50.8%; with OVCAR-3 ovarian, 107%. Further, the growth with HS 578T breast is 82%; in the assay on NCI/ADR-RES ovarian, 74.6%.

For the compound `O=CNc1cccc(-n2cnc3cc(-c4ccc(O)cc4)ccc32)c1`, the growth in the assay on SK-MEL-2 melanoma was 79.2%; in the assay on EKVX NSCLC, 71.5%; in the assay on SN12C renal, 22.9%; in the assay with UO-31 renal it was 10.3%; in the assay with TK-10 renal, 79.3%; in the assay on ACHN renal, 16.9%. In addition, the growth in the assay with CAKI-1 renal is 42.2%; in the assay with A498 renal, 147%; in the assay on CCRF-CEM leukemia it was 23%; with MOLT-4 leukemia, 27.7%; in the assay with SR leukemia, 33.8%; with RPMI-8226 leukemia, 24.3%. In addition, the growth in the assay on OVCAR-8 ovarian was 31.6%; in the assay with OVCAR-5 ovarian, 68.7%; in the assay on OVCAR-4 ovarian it was 65.4%; in the assay with SK-OV-3 ovarian, 28.4%; in the assay with IGROV1 ovarian, 44.3%; with OVCAR-3 ovarian it was 26.8%. Moreover, the growth in the assay on HS 578T breast was 24.4%; with NCI/ADR-RES ovarian, 12.1%.

In the case of `C=CC[n+]1cccc2c3ccccc3ccc21`, the growth in the assay with SK-MEL-2 melanoma was 63.3%; with EKVX NSCLC, 23.7%; with SN12C renal it was 8.67% (active); in the assay with UO-31 renal, 56.5%; in the assay on TK-10 renal, 67.1%; in the assay on ACHN renal, 88%. The growth in the assay on CAKI-1 renal is 60.6%; in the assay on A498 renal it was 48.6%; with CCRF-CEM leukemia, 47.3%; in the assay on MOLT-4 leukemia, 47.9%; in the assay on SR leukemia, 46.5%; with RPMI-8226 leukemia, 27.6%. Also, the growth with OVCAR-8 ovarian is 41.1%; in the assay on OVCAR-5 ovarian, 70.8%; in the assay on OVCAR-4 ovarian, 42%; in the assay on SK-OV-3 ovarian it was 77%; in the assay with IGROV1 ovarian it was 72.5%; with OVCAR-3 ovarian, 35.9%. For the same compound, the growth in the assay with HS 578T breast is 43.7%; in the assay with NCI/ADR-RES ovarian it was 97.2%.

As for `Cc1ccc(C2CC(c3ccc(NC(=O)Nc4ccccc4)cc3)=NN2c2ccc(S(C)(=O)=O)cc2)cc1` (stereo not given), the growth in the assay on SK-MEL-2 melanoma was -13.7% (active); with EKVX NSCLC, -2.75% (active); in the assay on SN12C renal, -94% (active); in the assay on UO-31 renal it was 3.37% (active); with TK-10 renal, 21.7%; in the assay on ACHN renal it was -44.4% (active). Moreover, the growth with CAKI-1 renal is 5.74% (active); with A498 renal, -16.3% (active); in the assay on CCRF-CEM leukemia, 9.5% (active); with MOLT-4 leukemia, 20.3%; in the assay with SR leukemia, 15.5%; with RPMI-8226 leukemia, -0.47% (active). Besides, the growth was 7.91% (active) with OVCAR-8 ovarian; -51.3% (active) with OVCAR-5 ovarian; 17.6% in the assay with OVCAR-4 ovarian; 26.8% in the assay with SK-OV-3 ovarian; -28.1% (active) in the assay on IGROV1 ovarian; -2.63% (active) with OVCAR-3 ovarian. Also, the growth in the assay with HS 578T breast is 21.3%; with NCI/ADR-RES ovarian, -35.3% (active).

Turning to `S=C(NCCc1ccccc1)Nc1ccc(OCc2nc3ccc(Cl)cc3[nH]2)cc1`, the growth is 16.5% in the assay on SK-MEL-2 melanoma; 33.1% in the assay on EKVX NSCLC; 11.6% in the assay on SN12C renal; 13.9% with UO-31 renal; 62.4% with TK-10 renal; 14% in the assay with ACHN renal. Moreover, the growth with CAKI-1 renal is 25.2%; with A498 renal, 95.6%; in the assay on CCRF-CEM leukemia, 9.55% (active); in the assay on MOLT-4 leukemia, 13.8%; in the assay with SR leukemia it was -7.42% (active); in the assay on RPMI-8226 leukemia, 7.74% (active). Also, the growth with OVCAR-8 ovarian was 39.7%; with OVCAR-5 ovarian, 30.5%; with OVCAR-4 ovarian it was 32.1%; with SK-OV-3 ovarian it was 77.2%; in the assay on IGROV1 ovarian it was 31.4%; with OVCAR-3 ovarian, 34.9%. Further, the growth with HS 578T breast is 38.4%; with NCI/ADR-RES ovarian, 11.7%.

Values taken from PubChem BioAssay (NCI).
